# NALP3 yeast inh – NALP3 inflammasome inhibitors in reconstituted yeast, primary screen, luminescence, uHTS; actives 0.39% (n = 330,000); Yeast reconstituted NLRP3/ASC/caspase-1, beta-gal luminescence, 24 h; inhibition, % at 10 µM;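 active = inhibition of 50% or more; inactive = inhibition below 50%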;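 also: plate controls were induced DMSO wells for no effect and uninduced yeast grown without galactose for full effect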
# tim23-1 inh – growth inhibitors of tim23-1 mutant yeast, primary screen, luminescence, uHTS; S. cerevisiae tim23-1 growth, BacTiter-Glo luminescence, 24 h; inhibition, % at 20 µM; actives 1.3% (n = 330,000);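 active = growth inhibition of the mutant yeast at or above 50%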;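 also: temperature-sensitive mutant grown at 25 °C; plate controls were DMSO-treated mutant yeast for no effect and medium wells lacking yeast for full effect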
# PfHsp90 yeast 2 – growth inhibition of PfHsp90-expressing yeast, primary screen, antimalarial PfHsp90 inhibitor project, S. cerevisiae, BacTiter-Glo luminescence, single point, set 2; BacTiter-Glo ATP, 48 h; yeast lacking PDR1 and PDR3 efflux regulators; inhibition, % at 9.4 µM; actives 0.32% (n = 310,000); AID 504621, 2011;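 active = every replicate shows inhibition above about 80%, whatever the replicate mean, limit read from the data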;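 also: 0% = DMSO neutral controls and 100% = 20 µM radicicol positive controls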
# SKKanGAS inh – S. pyogenes SKKanGAS growth inhibitors in kanamycin, primary screen, streptokinase expression inhibitor project, SKKanGAS strain, BacTiter-Glo luminescence; 6 h; inhibition, % at 7.5 µM; actives 1.3% (n = 300,000);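 active = mean replicate score, as percent of positive control median, at least 50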;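 also: strain carries kanamycin resistance gene driven by streptokinase promoter and grows in 40 µg/ml kanamycin; loss of luminescence reflects streptokinase promoter inhibition or plain growth inhibition; 0% = median of DMSO wells and 100% = positive control at its reference dose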
# TIM10 inh – growth inhibitors of isogenic TIM10 control yeast, primary screen, counter-screen for tim10-1 yeast inhibitor project, luminescence, uHTS | S. cerevisiae TIM10 strain growth, BacTiter-Glo luminescence, 24 h | AID 463195, 2010 | inhibition, % at 10 µM | actives 1.4% (n = 330,000);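 active = inhibition of 40% or more at the single tested concentration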;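 also: wild-type TIM10 isogenic control strain grown at permissive 25 °C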
# tim10-1 inh – growth inhibitors of tim10-1 mutant yeast, primary screen, luminescence, uHTS. S. cerevisiae tim10-1 ts strain growth, BacTiter-Glo, 24 h. inhibition, % at 20 µM. actives 2.2% (n = 330,000);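 active = inhibition of at least 40%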;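 also: mutant grown at 25 °C; 0% = DMSO wells with yeast and 100% = wells holding no yeast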
# tim10-1 confirm – growth inhibitors of tim10-1 mutant yeast, confirmation, single concentration, luminescence, S. cerevisiae. shares compounds with tim10-1 inh. S. cerevisiae tim10-1 ts strain growth, BacTiter-Glo, 24 h. inhibition, % at 20 µM. actives 56% (n = 7,400). AID 463213, 2010;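 active = inhibition of yeast growth at or above a set limit in either of two repeat tests at 20 µM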;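 also: tim10-1 mutant grown at permissive 25 °C to find synthetic lethal compounds; 0% = DMSO yeast wells and 100% = medium wells without yeast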
# TIM10 conf – growth inhibitors of wild-type TIM10 yeast, confirmation, counter-screen for tim10-1 synthetic lethality project, single concentration, luminescence, S. cerevisiae; inhibition, % at 10 µM; S. cerevisiae tim10 strain growth, BacTiter-Glo luminescence, 24 h; actives 63% (n = 4,600); shares compounds with TIM10 inh;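 active = inhibition of yeast growth at or above a set limit in either of two replicates at 10 µM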;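 also: this counterscreen used the strain with wild-type TIM10; 0% = yeast with DMSO and 100% = medium wells lacking yeast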
# tim23-1 confirm – tim23-1 mutant yeast growth inhibitors, confirmation, luminescence, single concentration. shares compounds with tim23-1 inh. S. cerevisiae tim23-1 growth, BacTiter-Glo luminescence, 24 h. inhibition, % at 20 µM. actives 83% (n = 4,400). AID 463218, 2010;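 active = inhibition above about 39% in either of two replicate wells at 20 µM, limit read from the data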;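 also: temperature-sensitive tim23-1 mutant grown at 25 °C; 0% = DMSO wells with yeast and 100% = medium wells without yeast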
# * marks the source's active call; other numbers are inactive results; nt = not tested or not shown. In the library only some 4.6% were active in any assay of this set; here they are far more common.
SMILES,NALP3 yeast inh,tim23-1 inh,PfHsp90 yeast 2,SKKanGAS inh,TIM10 inh,tim10-1 inh,tim10-1 confirm,TIM10 conf,tim23-1 confirm
CCc1ccc(NC(=S)N(Cc2ccc(Cl)cc2)Cc2ccc(C(=O)O)cc2)cc1,15,37,-12,4,6,8,nt,nt,nt
O=C(Cn1cccc1C(=O)c1ccccc1)NCc1ccc(F)cc1,-2,9,17,-5,-4,4,nt,nt,nt
COC(=O)c1ccccc1NC(=O)C(C)c1ccc([N+](=O)[O-])cc1 (stereo unspecified),8,2,-19,-1,-12,8,nt,nt,nt
Cc1nn(-c2ccc(Cl)c(Cl)c2)c(=O)c2ccccc12,0,5,-33,2,9,14,nt,nt,nt
COc1ccc2c(c1O)C(=O)c1ccccc1C2=O,26,15,nt,4,-19,-19,nt,nt,nt
OCCOCCNc1ncnc2c1c(-c1ccccc1)cn2-c1ccccc1,18,50*,1,-6,26,47*,4,nt,46*
Cc1cccc(/C(N)=N/OC(=O)c2cccs2)c1,-23,81*,-14,0,79*,65*,57*,73*,76*
CCN1CCN(Cc2ccc(NC(=O)c3cc(NC(=O)c4ccc5n[nH]nc5c4)cc(OC)c3)cc2C(F)(F)F)CC1,9,-1,-6,-2,-4,0,nt,nt,nt
C=CC[n+]1c(-c2ccc(Cl)cc2Cl)csc1Nc1c(C)n(C)n(-c2ccccc2)c1=O,27,52*,-7,-6,30,49*,38*,nt,49*
Cc1ccc(N=C(NOC(=O)c2ccccc2)c2nonc2N)c(C)c1,12,57*,15,7,49*,46*,49*,40*,41*
O=[N+]([O-])c1c(C(Cl)Cl)nn(-c2ccccc2)c1N1CCCC1,7,61*,-4,6,20,61*,61*,nt,58*
O=C(CCc1nnc(CCc2ccccc2)o1)N1CCCC1c1nccs1 (stereo unspecified),4,15,-8,-6,0,1,nt,nt,nt
Cc1ccc(NC(=O)CN2C(=O)S/C(=C/c3ccncc3)C2=O)cc1,16,56*,32,4,42*,45*,42*,43*,51*
COc1ccc(S(=O)(=O)N2CCN(C(=O)c3oc4ccccc4c3C)CC2)cc1,31,53*,16,-2,44*,57*,43*,55*,54*
Cc1cc(N2C(=O)C(O)=C(C(=O)c3cc4ccccc4o3)C2c2ccc(Cl)cc2)no1 (stereo unspecified),13,11,-6,-7,-4,3,nt,nt,nt
Cc1cc(N2CCN(c3nc(-c4ccccc4)cs3)CC2)c2ccccc2n1,-1,63*,24,20,15,51*,42*,nt,52*
Cc1ccc(C2CC(c3cccs3)=NN2C(=O)CSC2=NN3CCCC(=O)N=C3S2)cc1 (stereo unspecified),10,57*,2,12,45*,50*,44*,40*,60*
CCCn1c(NC(=O)c2ccco2)nc2ccccc21,37,42,nt,-10,25,35,nt,nt,nt
CCOC(=O)N1CCN(S(=O)(=O)c2ccc(C(=O)NNc3nc4c(C)cc(C)cc4s3)cc2)CC1,9,22,nt,22,-57,6,nt,nt,nt
COc1ccccc1-c1oc2ccccc2c1C#CCCO,45,27,5,nt,-7,3,nt,nt,nt
CCCOC1CCCN(C(=O)c2ccc(OC3CCN(Cc4ccccn4)CC3)cc2)C1 (stereo unspecified),13,4,-11,-5,2,-3,nt,nt,nt
O=C(N/N=C/c1ccc([N+](=O)[O-])o1)C(O)c1ccccc1 (stereo unspecified),7,6,-6,27,3,-8,nt,nt,nt
CC(C)(C)C(=O)O/N=C(\N)COc1cccc(Cl)c1,18,80*,-7,3,67*,40*,28,74*,69*
N#C/C(=C\c1c(F)cccc1Cl)C(=O)NC1CC1,27,85*,-45,1,61*,74*,61*,66*,81*
Cc1[nH]c2ccccc2c1N=Nc1ccc(F)cc1,14,70*,14,-2,30,63*,30,nt,-88
SMILES,NALP3 yeast inh,tim23-1 inh,PfHsp90 yeast 2,SKKanGAS inh,TIM10 inh,tim10-1 inh,tim10-1 confirm,TIM10 conf,tim23-1 confirm
COc1cccc(N2C(=O)c3ccncc3C2=O)c1,10,-8,20,-3,-18,15,nt,nt,nt
COc1ccc(C2=NOC(C(=O)Nc3ccc4c(c3)OCCO4)C2)cc1OC (stereo unspecified),9,12,3,-1,7,3,nt,nt,nt
Cc1ccc(S(=O)(=O)CC(=O)c2cc3cccc(C)c3oc2=O)cc1,5,53*,-32,1,1,42*,-23,nt,32
CN(Cc1ccc(F)cc1)C(=O)c1cc(COc2ccc(-n3cncn3)cc2)on1,13,59*,-4,2,41*,53*,37*,35*,43*
COC(=O)Cc1c(C)c2ccc(O)c(CNCc3ccc(OC)c(OC)c3)c2oc1=O,6,12,23,2,7,-1,nt,nt,nt
CCNc1nc(ON=C(C)C)nc(N(C)C)n1,1,-9,9,-1,-4,-4,nt,nt,nt
Cc1ccccc1-n1sc2cc(F)ccc2c1=O,24,41,nt,nt,49*,40*,38*,70*,nt
CC1(NC(=O)N2CCCCC2)CCS(=O)(=O)C1 (stereo unspecified),8,1,14,-1,9,10,nt,nt,nt
Cc1ccc(N(C)C(=O)c2ccc3c(Cl)c4c(nc3c2)CCC4)cc1C,12,55*,-4,6,21,41*,35*,nt,56*
CCCCn1c(N)c(N(Cc2ccccc2OC)C(=O)c2cc(=O)[nH]c3ccccc23)c(=O)[nH]c1=O,18,-4,nt,-10,-6,20,nt,nt,nt
C/C(=N\NC(=O)c1ccccc1NC(=O)c1ccc(Cl)cc1)c1ccncc1,1,95*,32,76*,96*,96*,97*,96*,100*
